Vaccinia Venus: inhibitors of vaccinia virus (Venus reporter). hit rate 0.46% among 330,000. Vaccinia virus Venus reporter expression, fluorescence. Potency, µM (top dose mostly 36.5 µM), inactives show at the highest dose activity change, negative = inhibition, usual class: inhibitors. AID 720580; calls by dose curve; tested in A549 cells; further: potency means the concentration at half of the fitted maximal effect; nearly all actives have a fitted effect of over 30% in size
FMDV inh: blocks foot and mouth disease virus | FMDV antiviral cell-based qHTS | Potency, µM (highest dose often 57.9 µM), without a hit: at the highest dose activity change, negative = inhibition, usual class: inhibitors | hit rate 1.2% among 410,000 | AID 1159524; calls by dose curve; tested in HEK293T cells; further: read-out not given here; potency means the concentration at half of the fitted maximal effect; nearly all actives have a fitted effect of over 45% in size
HCMV inh: human cytomegalovirus inhibition; HFF cells, HCMV-luciferase reporter, 72 h; stronger effect = lower value; hit rate 4.5% among 410,000; activity change, negative = inhibition, % at 57.5 µM; AID 1259415; in the data active means activity change below about -60%; inconclusive means no clear call, values can overlap the other calls; inactive means above about -39%
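Luciferase read-out from HCMV-luciferase-infected HFFs (MOI 1 PFU/cell) 72 h post infection at 37C; compounds added after 16 h cell attachment; activity normalized between buffer-only basal and Salinomycin (10uM) inhibitor controls.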
MARV entry inh: blocks Marburg virus binding to or entry into cells. Marburg virus pseudotyped entry inhibition, cell reporter. hit rate 1.8% among 300,000. Potency, µM (highest dose often 37.8 µM), for the others: top-dose activity change, negative = inhibition, usual class: inhibitors; calls by dose curve; tested in HEK293 cells; further: potency means the concentration at half of the fitted maximal effect
VACV mCherry inh: vaccinia inhibition (mCherry reporter); Vaccinia virus mCherry reporter infection, fluorescence; Potency, µM (series often up to 36.5 µM), inactives show top-dose activity change, negative = inhibition, most hits filed as inhibitors; hit rate 0.63% among 310,000; calls by dose curve; tested in A549 cells; further: potency means the concentration at half of the fitted maximal effect; nearly all actives have a fitted effect of over 35% in size
LASV entry inh: blocks Lassa virus binding to or entry into cells. AID 540256. Potency, µM (highest dose often 37.9 µM), for the others: at the highest dose activity change, negative = inhibition, actives largely listed as inhibitors. Lassa virus pseudotype entry inhibition, cell reporter. hit rate 1.2% among 300,000; calls by dose curve; tested in HEK293 cells; further: potency means the concentration at half of the fitted maximal effect; nearly all actives have a fitted effect of over 50% in size
* marks the source's active call; other numbers are inactive results; i = inactive; ? = inconclusive; / = not tested or not shown; [ ] = remark or other dose. Hits are enriched below; roughly 6.5% of the tested compounds scored in any of these assays. On the % scale 0 is the no-effect control and ±100 the full control effect.

SMILES	Vaccinia Venus	FMDV inh	HCMV inh	MARV entry inh	VACV mCherry inh	LASV entry inh
COc1ccccc1N(C)S(=O)(=O)c1ccc(C(=O)Nc2cc(OC)c(OC)c(OC)c2)cc1	/	?	-23	/	/	/
O=C(C1CCC(CNS(=O)(=O)c2ccc(Br)s2)CC1)N1CCN(c2ccc(F)cc2)CC1 (stereo unspecified)	-19%	?	-14	?	-20%	1%[46.1 µM]
COc1cc(C=NN=c2sc3ccccc3n2C)ccc1OCCO	/	/	8	/	/	/
COc1ccc(Cl)cc1NC(=O)CN1CCc2ccccc2C1	/	-14%	-75*	/	/	/
COc1ccc(NC(=O)c2sc3nc4c(cc3c2N)CN(Cc2ccccc2)CC4)c(OC)c1	-10%	?	-95*	-3%[46.1 µM]	-3%	-3%[46.1 µM]
CC[C@@H]1[C@H]2CCCC(=O)N3CC[C@@H](C[C@@H]1OC(=O)Nc1ccc4c(c1)OCO4)[C@@H]23	-29%	/	/	/	i	/
Cc1cc(C)cc(OCCOCCn2c(-c3ccc(Cl)cc3)nc3ccccc3c2=O)c1	-3%	0%	14	7.1µM*	-6%	-23%[46.1 µM]
Cc1cc(N(CCCl)CCCl)ccc1/C=N/N=C(\N)c1cnccn1	-7%	19%	-16	2.2µM*	i	?
Cc1ccn2c(Nc3ccc4c(c3)OCCO4)c(-c3ccc(C)o3)nc2c1	-8%	15%	26	?	-13%	-6%[46.1 µM]
CCn1cc(C(=O)N2CCN(c3cc(Cl)ccc3C)CC2)c(=O)c2cc(S(=O)(=O)N3CCOCC3)ccc21	-29%	-26%	1	-26%[46.1 µM]	-17%	-4%[46.1 µM]
CCc1nnc(N/N=C/c2cc(C)c(C)cc2C)n1N	13µM*	4%	17	?	10µM*	?
Cc1cc(C(=O)N/N=C/c2cccnc2)c(C)o1	-12%	-1%	-99*	13%	/	5%
COc1ccc(C(C(=O)NC(C)(C)C)n2c(COc3ccc(C)cc3)nc3ccccc32)cc1 (stereo unspecified)	-23%	-12%	-19	/	-19%	/
COC(=O)c1scc(-c2ccc(C)cc2)c1S(=O)(=O)Nc1cc(C)c(Cl)cc1OC	5%	-1%	-28	/	-12%	-15%[46.1 µM]
CC1CCCCC1NC(=O)CC1Oc2ccccc2NC1=O (stereo unspecified)	-1%	-24%	-66*	/	7%	/
CC1CCN(S(=O)(=O)c2ccc3[nH]ccc3c2)CC1	-13%	47%	-94*	/	-14%	0%[46.1 µM]
COc1ccc(-c2csc3ncnc(N4CCN(S(=O)(=O)c5cccs5)CC4)c23)cc1	-12%	-17%	-71*	?	i	?
COc1ccccc1CNC(=O)c1cccn1-c1nnc(N2CCCC2)s1	-10%	14%	?	/	-13%	-2%[46.1 µM]
COc1ccccc1C=CC(=O)C=Cc1ccccc1OC	?	?	-100*	?	?	4.5µM*
COc1ccc(Cl)cc1NC(=O)Cn1c(=O)n(CCCC(=O)NCCc2ccc(OC)c(OC)c2)c(=O)c2ccccc21	-7%	-26%	-80*	?	-22%	?
CCCCOc1ccc(NC(=O)CN2CCN(C(=O)OCC)CC2)cc1	-8%	-27%	0	0%	-11%	3.5µM*
O=C(c1ccc2c(c1)OCO2)N(Cc1cc2cc3c(cc2nc1N1CCOCC1)CCC3)CC1CCCO1 (stereo unspecified)	-7%	1%	/	/	-10%	/
O=C(OCc1ccc([N+](=O)[O-])cc1)c1cc([N+](=O)[O-])ccc1N1CCOCC1	-26%	-29%	-27	-14%	?	?
CC(C)OC(=O)Nc1ccc2nc(-c3cscn3)[nH]c2c1	/	/	12	/	/	/
O=C(c1ccoc1)N1CCCC(N2CCN(c3ccc(F)cc3)CC2)C1 (stereo unspecified)	/	-19%	-12	/	/	/
SMILES	Vaccinia Venus	FMDV inh	HCMV inh	MARV entry inh	VACV mCherry inh	LASV entry inh
Cc1c(C(=O)NCc2cccnc2)oc2ccc(S(=O)(=O)N3CCCCC3)cc12	/	?	-83*	-7%	/	-5%
O=C(O)c1cccc(N/N=C/c2ccc(-c3ccccc3)cc2)c1	-16%	14µM*	109	?	-27%	8.9µM*
C=CCOC(=O)NC(c1ccc(F)c(F)c1)C(C(C)=O)C(=O)OC (stereo unspecified)	/	/	/	26%[14.2 µM]	/	/
O=C1C(Cl)=C(Nc2ccc3cn[nH]c3c2)C(=O)c2ccccc21	8.9µM*	20µM*	-100*	?	?	3.5µM*
CCOc1ccc2nc(NC(=O)CN3CCC(n4nnc5cc(F)ccc54)CC3)sc2c1	/	?	-68*	?	/	?
O=C(Nc1nonc1NC(=O)c1cccs1)c1cccs1	?	?	-93*	?	?	8.9µM*

Screening results from PubChem.
